# Assay results taken from PubChem BioAssay (NCATS).
# Inconclusive results are not listed. Activity calls are given as the source filed them. Unless noted, calls come from the whole dose curve; as a rule, active = well fitted curve in the direction sought with a large enough effect; inconclusive = small, poorly fitted or top-dose-only effect, or another doubt; inactive = no such curve, though single readings can be large; an effect the other way counts as inactive or inconclusive.
# Tests used:
# [1] = qHTS drug screen for cell cycle checkpoint inhibitors in PARPi-resistant BRCA-mutant ovarian cancer cell lines. (AID 1963452; calls by dose curve); settings: PEO1/OlaR viability, CellTiter-Glo luminescence, 96 h, stronger effect = lower value
# In short: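 PEO1, PEO4 and PEO1/OlaR ovarian cancer cells, 600 per well, exposed 96 h at 37C to a dilution series. Viability read by CellTiter-Glo luminescence, normalized to DMSO and empty wells; activity summarized as Z-AUC.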
# [2] = target: Cytochrome P450 2C9 (Homo sapiens) (UniProt P11712); assay: qHTS for inhibitors of CYP2C9 against the NCATS DSHEA and TCM libraries (AID 1919973); settings: recombinant CYP2C9 enzyme activity, luminescence; series mostly up to 34.1 µM;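 note: luminogenic pro-luciferin CYP2C9 substrate turned into luciferin with NADPH regeneration; % is set by controls: 0 for no effect and ±100 for the full control effect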
# In short: (§1)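 Each CYP isoform and its pro-luciferin substrate, at isoform-specific final concentrations, were preincubated 15 min at RT with substances. NADPH regeneration solution (1x) started a 30-45 min reaction, and P450-Glo luminescence was read.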
# [3] = target: Cytochrome P450 2C19 (Homo sapiens) (UniProt P33261); assay: qHTS for inhibitors of CYP2C19 against the NCATS DSHEA and TCM libraries (AID 1919974); settings: CYP2C19 enzyme inhibition, luminescence qHTS; series mostly up to 34.1 µM;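 note: luminescence from luciferin released by CYP2C19 oxidation of a pro-luciferin substrate; % is set by controls: 0 for no effect and ±100 for the full control effect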
# In short: as §1
# [4] = KB-3-1 P-gp reporter qHTS against the NCATS DSHEA and TCM libraries (AID 1919975); settings: KB-3-1 parental cells, CellTiter-Glo luminescence viability, 72 h; series mostly up to 26.1 µM; note: 0% is about no effect
# In short: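 Cell viability qHTS: 500 KB-3-1 cells/well, substances in titration, ~72 h, 37C; luminescent CellTiter-Glo read.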
# [5] = target: Cytochrome P450 1A2 (Homo sapiens) (UniProt P05177); assay: qHTS for inhibitors of CYPIA2 against the NCATS DSHEA and TCM libraries (AID 1919976); settings: recombinant CYP1A2 enzyme activity, luminescence; series mostly up to 37 µM; note: % is set by controls: 0 for no effect and ±100 for the full control effect
# In short: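 Reaction started with 1x NADPH regeneration solution and run 30-45 min, room temperature, protected from light, after compounds sat 15 min with CYP1A2 and pro-luciferin substrate. P450-Glo detection gave luminescence; furafylline served as control.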
# [6] = qHTS Counterscreen for compound interference against the NCATS DSHEA and TCM libraries (AID 1919978); settings: firefly luciferase detection reagent interference, luminescence;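 note: compounds preincubated with 1 µM D-luciferin or buffer before detection reagent; % of control where 0% means no effect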
# In short: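 Interference check: test samples were incubated with D-luciferin (final 1 uM) or buffer only for 15 min, room temperature, in a qHTS titration up to 39.8 uM, then developed with detection reagent and read by luminescence.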
# [7] = Dual reporter qHTS for agonist of Pregnane X Receptor (hPXR) against the NCATS DSHEA and TCM libraries: Fluorescence readout (AID 1920058); settings: PXR dual reporter cells; series mostly up to 40 µM; note: 0% is about no effect
# In short: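 Viability readout (CellTiter-Fluor, 405/540 nm, 1 h) from agonist-mode PXR dual reporter in hPXR-Luc HepG2 cells. Substances ~24 h, 37 °C, 5% CO2; rifampicin reference, tetraoctyl ammonium bromide cytotoxic control.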
# [8] = target: Nuclear receptor subfamily 1 group I member 2 (Homo sapiens) (UniProt O75469); assay: Dual reporter qHTS for agonist of Pregnane X Receptor (hPXR) against the NCATS DSHEA and TCM libraries: Luminescence readout (AID 1920059); settings: hPXR dual reporter cells, luciferase luminescence agonist; series mostly up to 40 µM; note: 0% is about no effect
# In short: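 hPXR-Luc HepG2 cells, 2000/well in 5% charcoal-stripped FBS medium, attached 5 h, then exposed 24 h at 37C to compounds. Viability by CellTiter-Fluor, then luciferase luminescence with ONE-Glo.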
# [9] = target: Nuclear receptor subfamily 1 group I member 2 (Homo sapiens) (UniProt O75469); assay: Dual reporter qHTS for antagonist of Pregnane X Receptor (hPXR) against the NCATS DSHEA and TCM libraries: Luminescence Readout (AID 1920060); settings: hPXR dual reporter cells, luciferase luminescence, antagonist mode; series mostly up to 40 µM;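 note: HepG2 cells carrying hPXR luciferase reporter stimulated with rifampicin at 2 µM; 0% is about no effect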
# In short: (§2)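 hPXR-Luc HepG2 cells exposed 24 h at 37 C to compounds with 2 uM rifampicin in antagonist mode; luciferase luminescence measured by ONE-Glo, with CellTiter-Fluor viability read beforehand.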
# [10] = Dual reporter qHTS for antagonist of Pregnane X Receptor (hPXR) against the NCATS DSHEA and TCM libraries: Fluorescence Readout (AID 1920061); settings: PXR dual reporter cells, antagonist mode; series mostly up to 40 µM; note: 0% is about no effect
# In short: as §2
# 7G8 = assay: qHTS profiling for inhibitors of Plasmodium falciparum proliferation (AID 504749); note: nearly all actives have a fitted effect of over 60% in size; note: potency is the fitted concentration of half-maximal effect;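 for activity, negative = inhibition: 0% = DMSO vehicle and full inhibition = artemisinin control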; settings: P. falciparum in erythrocytes, SYBR Green DNA, 72 h; series mostly up to 28.7 µM
# In short: (§3)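 Each compound contacts P. falciparum-infected red blood cells for 72 h at 37 C; lysis buffer (Tris, EDTA, saponin, Triton X, SYBR Green I) is added and fluorescence measured next morning; values normalized to controls.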
# AA1029 = assay: as above; settings: P. falciparum in erythrocytes, SYBR Green DNA, 72 h; series mostly up to 28.7 µM
# In short: as §3
# AS120 = assay: as above; settings: P. falciparum in erythrocytes, SYBR Green DNA, 72 h; series mostly up to 28.7 µM
# In short: as §3
# ATS189 = assay: as above; settings: P. falciparum in erythrocytes, SYBR Green DNA, 72 h; series mostly up to 28.7 µM
# In short: as §3
# ATS95 = assay: as above; settings: P. falciparum in erythrocytes, SYBR Green DNA, 72 h; series mostly up to 28.7 µM
# In short: as §3
# C2A = assay: as above; settings: P. falciparum in erythrocytes, SYBR Green DNA, 72 h; series mostly up to 28.7 µM
# In short: as §3
# CP191 = assay: as above; settings: P. falciparum in erythrocytes, SYBR Green DNA, 72 h; series mostly up to 28.7 µM
# In short: as §3
# [11] = as above; settings: P. falciparum in erythrocytes, SYBR Green DNA, 72 h; for activity, negative = inhibition: at 28.7 µM (top of the series)
# In short: as §3
# CP185 = assay: as above; settings: P. falciparum in erythrocytes, SYBR Green DNA, 72 h; series mostly up to 28.7 µM
# In short: as §3
# 3D7 = assay: as above; settings: P. falciparum in erythrocytes, SYBR Green DNA, 72 h; series mostly up to 28.7 µM
# In short: as §3
# [12] = measured here: PEO1 parental Z-AUC
# Chain of Nuclear receptor subfamily 1 group I member 2 (Homo sapiens) (O75469 whole entry, looked up): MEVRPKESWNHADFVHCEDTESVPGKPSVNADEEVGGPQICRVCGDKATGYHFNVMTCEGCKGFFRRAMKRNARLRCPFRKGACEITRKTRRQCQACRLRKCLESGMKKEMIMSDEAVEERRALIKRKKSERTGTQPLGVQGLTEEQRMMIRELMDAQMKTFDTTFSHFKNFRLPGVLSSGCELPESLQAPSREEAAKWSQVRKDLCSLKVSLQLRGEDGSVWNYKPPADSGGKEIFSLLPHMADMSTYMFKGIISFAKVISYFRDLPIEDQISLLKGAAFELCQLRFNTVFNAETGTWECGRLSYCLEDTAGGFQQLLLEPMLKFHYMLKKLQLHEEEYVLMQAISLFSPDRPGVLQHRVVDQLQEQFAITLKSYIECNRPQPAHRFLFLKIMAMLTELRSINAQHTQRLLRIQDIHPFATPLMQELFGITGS
# Chain of Cytochrome P450 1A2 (Homo sapiens) (P05177 whole entry, looked up): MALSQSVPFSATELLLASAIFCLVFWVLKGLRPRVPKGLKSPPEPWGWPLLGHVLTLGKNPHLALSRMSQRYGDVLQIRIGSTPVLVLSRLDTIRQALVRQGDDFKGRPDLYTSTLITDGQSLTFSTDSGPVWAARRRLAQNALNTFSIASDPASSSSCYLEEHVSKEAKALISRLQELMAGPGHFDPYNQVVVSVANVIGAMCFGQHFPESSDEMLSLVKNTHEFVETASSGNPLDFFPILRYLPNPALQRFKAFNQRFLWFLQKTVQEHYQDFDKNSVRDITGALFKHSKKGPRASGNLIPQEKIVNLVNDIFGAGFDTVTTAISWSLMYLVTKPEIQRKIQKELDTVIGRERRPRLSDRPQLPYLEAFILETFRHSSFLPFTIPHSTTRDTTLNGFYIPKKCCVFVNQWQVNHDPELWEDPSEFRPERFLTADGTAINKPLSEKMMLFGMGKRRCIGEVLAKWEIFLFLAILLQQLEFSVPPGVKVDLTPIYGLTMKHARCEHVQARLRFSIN
# Chain of Cytochrome P450 2C9 (Homo sapiens) (P11712 whole entry, looked up, canonical isoform): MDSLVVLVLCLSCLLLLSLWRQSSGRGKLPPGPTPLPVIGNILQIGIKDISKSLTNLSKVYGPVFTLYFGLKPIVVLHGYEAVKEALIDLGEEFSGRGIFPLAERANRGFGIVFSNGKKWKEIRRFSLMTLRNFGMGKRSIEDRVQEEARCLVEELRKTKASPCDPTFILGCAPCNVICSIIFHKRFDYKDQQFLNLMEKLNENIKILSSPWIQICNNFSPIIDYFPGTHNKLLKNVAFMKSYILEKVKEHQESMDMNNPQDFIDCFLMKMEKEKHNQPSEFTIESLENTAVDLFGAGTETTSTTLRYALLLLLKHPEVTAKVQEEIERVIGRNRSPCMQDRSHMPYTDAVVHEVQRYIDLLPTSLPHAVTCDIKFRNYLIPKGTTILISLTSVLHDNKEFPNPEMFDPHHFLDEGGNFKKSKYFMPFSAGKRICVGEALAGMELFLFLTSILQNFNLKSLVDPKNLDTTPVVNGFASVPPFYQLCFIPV
# Chain of Cytochrome P450 2C19 (Homo sapiens) (P33261 whole entry, looked up): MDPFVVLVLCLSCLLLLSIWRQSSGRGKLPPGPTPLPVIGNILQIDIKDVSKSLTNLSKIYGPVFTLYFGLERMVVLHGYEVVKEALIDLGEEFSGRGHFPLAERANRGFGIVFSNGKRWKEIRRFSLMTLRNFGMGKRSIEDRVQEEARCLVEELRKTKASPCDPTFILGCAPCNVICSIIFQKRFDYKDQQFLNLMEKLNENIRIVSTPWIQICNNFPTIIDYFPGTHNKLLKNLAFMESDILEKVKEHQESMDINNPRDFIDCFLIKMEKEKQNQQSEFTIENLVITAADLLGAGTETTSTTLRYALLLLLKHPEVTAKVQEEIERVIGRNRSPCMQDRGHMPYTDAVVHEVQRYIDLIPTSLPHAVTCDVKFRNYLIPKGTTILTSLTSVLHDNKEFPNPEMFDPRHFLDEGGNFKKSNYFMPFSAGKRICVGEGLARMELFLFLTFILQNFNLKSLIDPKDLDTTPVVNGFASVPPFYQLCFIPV
compound,measurement,setting,value
CCCCCCOC(=O)NC(=N)c1ccc(NCc2nc3cc(C(=O)N(CCC(=O)OCC)c4ccccn4)ccc3n2C)cc1,Z-AUC,[1],1.19 (inactive)
same,Z-AUC,[1]; [12],0.495
same,Z-AUC,[1]; measured here: PEO4 Z-AUC,0.615
C[N+](C)(C)CCO,outcome,[2],inactive
same,Potency,[3],inactive
same,outcome,[4],inactive
same,Potency,[5],inactive
same,max response,[6],2.09% (inactive)
same,outcome,[7],inactive
same,outcome,[8],inactive
same,outcome,[9],inactive
same,outcome,[10],inactive
CC1(C)O[C@@H]2C[C@H]3[C@@H]4C[C@H](F)C5=CC(=O)C=C[C@]5(C)[C@@]4(F)[C@@H](O)C[C@]3(C)[C@]2(C(=O)CO)O1,Z-AUC,[1],-1.1 (inactive)
same,Z-AUC,[1]; [12],0.399
same,Z-AUC,[1]; measured here: PEO4 Z-AUC,-0.582
CC1c2ccccc2CN1NC(=O)c1ccc(Cl)c(S(N)(=O)=O)c1 (stereo unspecified),Z-AUC,[1],1.28 (inactive)
same,Z-AUC,[1]; [12],0.911
same,Z-AUC,[1]; measured here: PEO4 Z-AUC,0.911
C[C@H]1C[C@H]2[C@@H]3CCC4=CC(=O)C=C[C@]4(C)[C@H]3C(=O)C[C@]2(C)[C@@]1(O)C(=O)CO,Z-AUC,[1],1.47 (inactive)
same,Z-AUC,[1]; [12],0.72
same,Z-AUC,[1]; measured here: PEO4 Z-AUC,0.786
CC(C)N(CCC(=O)c1ccc2ccccc2c1)Cc1ccccc1,Z-AUC,[1],-1.4 (inactive)
same,Z-AUC,[1]; [12],-0.867
same,Z-AUC,[1]; measured here: PEO4 Z-AUC,-0.853
O=C(O)[C@H](O)[C@@H](O)[C@H](O[C@@H]1O[C@H](CO)[C@H](O)[C@H](O)[C@H]1O)[C@H](O)CO,Z-AUC,[1],0.899 (inactive)
same,Z-AUC,[1]; [12],1.15
same,Z-AUC,[1]; measured here: PEO4 Z-AUC,1.21
O=[N+]([O-])c1ccc(-c2nc(-c3ccc(F)cc3)c(-c3ccncc3)[nH]2)cc1,Z-AUC,[1],1.31 (inactive)
same,Z-AUC,[1]; [12],0.274
same,Z-AUC,[1]; measured here: PEO4 Z-AUC,0.382
COc1c(C)c2c(c(O)c1C/C=C(\C)CCC(=O)OCCN1CCOCC1)C(=O)OC2,Z-AUC,[1],0.671 (inactive)
same,Z-AUC,[1]; [12],0.614
same,Z-AUC,[1]; measured here: PEO4 Z-AUC,0.906
CNC[C@H](O)[C@@H](O)[C@H](O)[C@H](O)CO,Z-AUC,[1],-0.453 (inactive)
same,Z-AUC,[1]; [12],-0.0353
same,Z-AUC,[1]; measured here: PEO4 Z-AUC,0.238
CCOC(=O)O[C@]1(C(=O)OCCl)CC[C@H]2[C@@H]3CCC4=CC(=O)C=C[C@]4(C)[C@H]3[C@@H](O)C[C@@]21C,Z-AUC,[1],1.04 (inactive)
same,Z-AUC,[1]; [12],0.868
same,Z-AUC,[1]; measured here: PEO4 Z-AUC,1.23
CN1CCCN(C(c2ccccc2)c2ccc(Cl)cc2)CC1 (stereo unspecified),Potency,7G8,8.91 µM (active)
same,Potency,AA1029,7.94 µM (active)
same,Potency,AS120,11.2 µM (active)
same,Potency,ATS189,10 µM (active)
same,Potency,ATS95,11.2 µM (active)
same,Potency,C2A,11.2 µM (active)
same,Potency,CP191,10 µM (active)
Nc1c2ccccc2nc2ccccc12,Potency,[11]; parasite line A,7.94 µM (active)
same,Potency,[11]; parasite line B,11.2 µM (active)
same,Potency,7G8,3.16 µM (active)
same,Potency,AA1029,7.08 µM (active)
same,Potency,AS120,12.6 µM (active)
same,Potency,ATS189,7.08 µM (active)
same,Potency,ATS95,11.2 µM (active)
same,Potency,CP185,8.91 µM (active)
same,Potency,CP191,11.2 µM (active)
O=C(Nc1ccc(Cl)cc1)Nc1ccc(Cl)c(Cl)c1,Potency,[11]; parasite line A,3.16 µM (active)
same,Potency,[11]; parasite line B,3.98 µM (active)
same,Potency,3D7,5.01 µM (active)
same,Potency,7G8,0.501 µM (active)
same,Potency,AA1029,5.62 µM (active)
same,Potency,AS120,2.24 µM (active)
same,Potency,ATS189,3.16 µM (active)
same,Potency,ATS95,3.16 µM (active)
same,Potency,C2A,3.16 µM (active)
same,Potency,CP185,2.51 µM (active)
same,Potency,CP191,2.82 µM (active)
CCCCCCCCCCCCCC[N+](C)(C)C,Potency,[11]; parasite line A,5.01 µM (active)
same,Potency,[11]; parasite line B,7.08 µM (active)
same,Potency,3D7,3.98 µM (active)
same,Potency,7G8,2.24 µM (active)
same,Potency,AA1029,4.47 µM (active)
same,Potency,AS120,5.62 µM (active)
same,Potency,ATS189,5.62 µM (active)
same,Potency,ATS95,7.08 µM (active)
same,Potency,C2A,3.98 µM (active)
same,Potency,CP185,5.62 µM (active)
same,Potency,CP191,4.47 µM (active)
O=S(=O)(O)c1ccc2nc(-c3ccccc3)[nH]c2c1,"activity, negative = inhibition",[11]; parasite line A,7.74% (inactive)
same,"activity, negative = inhibition",[11]; parasite line B,3.12% (inactive)
same,Potency,3D7,inactive
same,Potency,7G8,inactive
same,Potency,AA1029,inactive
same,Potency,AS120,inactive
same,Potency,ATS189,inactive
same,Potency,ATS95,inactive
same,Potency,C2A,inactive
same,Potency,CP185,inactive
same,Potency,CP191,inactive
CN1CCCN=C1/C=C/c1cccs1,Z-AUC,[1],0.33 (inactive)
same,Z-AUC,[1]; [12],0.491
same,Z-AUC,[1]; measured here: PEO4 Z-AUC,0.415
